Reference: PubChem BioAssay AID504336 (NMMLSC, 2011)
Values without a mark were called inactive.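 The calls were made as follows: active = compounds whose GFP signal falls below 65% of the DMSO control level; inconclusive = fewer than 70 yeast cells counted in the well; inactive = the rest.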

Experiment: TOR branch reporter RPL19A-GFP response – cell-based, S. cerevisiae, third cherry pick, flow cytometry, confirmation (AID 504336);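 also: median GFP fluorescence of all gated yeast cells by flow cytometry; ratio of well median fluorescence to plate mean of DMSO wells with DMSO = 100%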
Details: S. cerevisiae RPL19A-GFP strain, 3 h, at 10 µM, active compounds read low

Structure (SMILES) | GFP response relative to DMSO [%]
CS(=O)(=O)Oc1ccc(Br)c2cccnc12 | 99.3
COc1ccccc1-c1cc(C(F)(F)F)nc(S(C)(=O)=O)n1 | 96.2
CC(=O)NCCOc1cccc2cccnc12 | 102
O=C(Nc1ccc(-c2nc3ccccc3o2)cc1)c1cccnc1 | 101
COCCCNc1nc(N)c([N+](=O)[O-])c(Nc2cc(OC)ccc2OC)n1 | 101
COC1=C/C(=C/c2c(N)n3cc(C)sc3nc2=O)C=CC1=O | 103
Nc1c(O)ccc2c1C(=O)c1ccccc1C2=O | 102
CC(=O)NC(C)c1cc(Cl)c2cccnc2c1O (centres undefined) | 99.1
CCCOCc1ccc(O)c2ncccc12 | 101
CNc1nc(C)c([N+](=O)[O-])c(Nc2ccc(OC)cc2)n1 | 102
COC(=O)COc1c(Cl)cc(Cl)c2ccc(C)nc12 | 105
CC1=CN2C(=N)/C(=C/c3ccc(C)o3)C(=O)N=C2S1 | 101
Oc1c(I)cc(Cl)c2cccnc12 | 86
COc1cccc(N/C=C/C(=O)c2ccc(C)cc2)c1 | 103
C/C(=C\C(=O)c1ccccc1)Nc1cccc(O)c1 | 98
Cc1cc(C)c(NC(=O)CC(=O)c2ccccc2)c(Cl)c1 | 97.8
Cc1cccc(C)c1Nc1ncnc(N)c1[N+](=O)[O-] | 98.5
Nn1cnc2c(c1=O)C1(CCCCC1)Cc1ccccc1-2 | 101
Brc1ccc2ncnc(NCc3ccccc3)c2c1 | 102
Cc1ccc(NC(=O)O/N=C2\CCCCC2c2ccc([N+](=O)[O-])cc2[N+](=O)[O-])cc1 (centres undefined) | 102

Structure (SMILES) | GFP response relative to DMSO [%]
N#Cc1c(N)nc(N)nc1Nc1ccc(Br)cc1 | 99.6
COc1ccc(OC)c(Nc2nc(NCCC(C)C)nc(N)c2[N+](=O)[O-])c1 | 103
Cn1c(=O)c2c(n3cnnc13)-c1ccccc1CC21CCCC1 | 102
COc1ccc(Nc2nc(NN)nc(C)c2[N+](=O)[O-])cc1 | 99.3
COc1ccccc1OCc1cc(C(=O)N2CCN(C)C(c3ccccc3)C2)no1 (centres undefined) | 101
Oc1ccc(Cl)c2cccnc12 | 98
O=C(N/N=C/c1ccccc1O)c1cccc2ccccc12 | 97
CC(=O)C(CC(=O)N1CCCC1)C(=O)Nc1ccc(Cl)cc1 (centres undefined) | 102
Nc1cccc2c1C(=O)c1ccc(Cl)cc1C2=O | 102
Cc1nc(Nc2ccc(Cl)cc2)c(C#N)c(=O)[nH]1 | 102
Nc1[nH]c(=O)nc(Nc2ccccc2)c1N=O | 101
Cc1ccc(Nc2cc(=O)[nH]c(=O)[nH]2)cc1Cl | 100
COCCNc1nc(N)c([N+](=O)[O-])c(Nc2ccc(F)cc2)n1 | 100
OCc1ccnc2c(O)cccc12 | 99.1
CCN(CC)c1ncnc2ccc(Br)cc12 | 98
O=C(O)c1ccc2cccnc2c1O | 100
COc1ccccc1Nc1nc(NCCCN(C)C)nc(N)c1[N+](=O)[O-] | 99.1
CC(=O)CC(=O)Nc1ccc(C(N)=O)cc1 | 100
Nc1ccc(O)c2c1C(=O)c1ccccc1C2=O | 98.5
